Mot1-301 SUMO = SUMOylation pathway inhibition by Mot1-301 growth rescue; S. cerevisiae Mot1-301 growth rescue, ATP luminescence, 38.5C; percent above DMSO median, 100 means doubled; growth rescue, % at 18.8 µM; 320,000 tested, 1% active; AID 2716;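 active means every valid replicate shows activation above 250% relative to neutral control wells; inactive means the rest, any valid replicate at or below 250%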;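 further: OY570 slx delta 5 strain wells were the positive control but not used for scaling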
Bfl-1 A1 inh = inhibitors of the anti-apoptotic protein A1, read as caspase activation. 330,000 tested, 0.066% active. caspase activation, % (test concentration not listed). MEF A1-2A-BIM cells, Caspase-Glo 3/7 luminescence, 3 h; percent of clofoctol response, vehicle zero. AID 2462;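 active means over half of replicate activation scores above 10%, or exactly half above 10 with the replicate mean above 10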
VLA-4 inh = inhibition in a human VLA-4 binding assay | P13612 | VLA-4 expressing cells, ligand binding flow cytometry | inhibition, % (about 7 µM as worked out from the volumes in the protocol) | 330,000 tested, 0.2% active; in the data active means inhibition above about 50%
AHR act = activates the human aryl hydrocarbon receptor | P35869 | AHR-responsive luciferase reporter cells, luminescence | activation, % at 5 µM | 320,000 tested, 2.5% active | AID 2796; in the data active means activation above about 47%;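 further: 0% = vehicle wells and 100% = reference agonist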
ALR inh = inhibitors of human sulfhydryl oxidase ALR; P55789; purified ALR, DTT oxidation, H2O2 HRP-luminol luminescence; inhibition, % (concentration not given with the values); 290,000 tested, 3.8% active;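 active means mean replicate inhibition above about 79%, with every replicate also reaching it, limit read from the data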
Target sequence (P55789 whole entry, looked up): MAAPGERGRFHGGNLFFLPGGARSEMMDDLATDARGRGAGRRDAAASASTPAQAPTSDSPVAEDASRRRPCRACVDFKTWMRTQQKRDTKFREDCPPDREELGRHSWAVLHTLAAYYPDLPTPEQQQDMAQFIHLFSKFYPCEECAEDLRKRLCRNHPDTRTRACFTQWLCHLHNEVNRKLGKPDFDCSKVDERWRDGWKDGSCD
Efflux pump mplx = antifungal efflux pump inhibition, Nile Red retention; S. cerevisiae Candida pump triplex; AID 485275; inhibition, % at 10 µM; 330,000 tested, 0.44% active;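 active means plate passing quality check with inhibition over a set limit, or well fluorescence over plate mean plus 4 SD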;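 further: Nile Red retained in pooled yeast measured as flow cytometry median fluorescence; 0% = buffer negative control and 100% = Enniatin B positive control; higher means more Nile Red kept so more efflux inhibition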
Active calls of the source: *. A selection: hits, their analogues and other compounds. The true share with any hit is near 7.2%.

What do the screens show for `CCc1nn(C(CC)C(=O)NCCc2ccc(OC)cc2OC)c(=O)c2cc3occc3n12` (stereo not given)?
Mot1-301 SUMO: 1.1; Bfl-1 A1 inh: 0.3; VLA-4 inh: 17.2; AHR act: 6.7; ALR inh: -4.4; Efflux pump mplx: 0.3

How did Cn1nc(C(C)(C)C)c(NC(=O)c2ccc(F)cc2)c1C(C)(C)C do in these assays?
Mot1-301 SUMO: 8.4; Bfl-1 A1 inh: -0.5; VLA-4 inh: 4.5; AHR act: -0.8; Efflux pump mplx: 0.1

What do the screens show for `Cc1cc(Cl)ccc1OCC(=O)NCCOC(=O)Nc1sc(=S)n(C)c1C`?
Mot1-301 SUMO: 23.2; Bfl-1 A1 inh: -0.5; VLA-4 inh: 7.1; AHR act: 3.4; ALR inh: 13.9; Efflux pump mplx: 0.0

Results for Cc1cc(C)cc(NC(=O)COC(=O)c2ccc3c(c2)OCCO3)c1 ?
Mot1-301 SUMO: 20.9; Bfl-1 A1 inh: -1.0; VLA-4 inh: -6.8; AHR act: 1.4; ALR inh: -4.9; Efflux pump mplx: -0.1

What do the screens show for `CCC(=O)N(CCc1ccccc1C)Cc1cc2ccc(C)cc2[nH]c1=O`?
Mot1-301 SUMO: 14.8; Bfl-1 A1 inh: -0.7; VLA-4 inh: 6.9; AHR act: 4.3; ALR inh: -1.3; Efflux pump mplx: 0.0

Results for O=C(/C=C/c1ccco1)Nc1ccccc1C(=O)O ?
Mot1-301 SUMO: 127.5; Bfl-1 A1 inh: -0.6; VLA-4 inh: -5.9; AHR act: 5.8; ALR inh: 5.7; Efflux pump mplx: 0.4

What do the screens show for `CC(=O)c1sc(NC(=O)COc2ccc(Cl)cc2C)nc1C`?
Mot1-301 SUMO: -3.4; Bfl-1 A1 inh: 0.6; VLA-4 inh: -0.5; AHR act: 5.2; Efflux pump mplx: 0.0

How did COc1ccccc1NC(=S)NNC(=O)c1c(Cl)c(C)nn1C do in these assays?
Mot1-301 SUMO: -9.0; Bfl-1 A1 inh: 0.9; VLA-4 inh: -6.2; AHR act: 32.9; ALR inh: 86.4*; Efflux pump mplx: -0.1

How did COc1cccc(NC(=O)c2cc(OC)c(OC)c(OC)c2Br)c1 do in these assays?
Mot1-301 SUMO: 8.2; Bfl-1 A1 inh: -0.3; VLA-4 inh: 14.8; AHR act: 4.1; ALR inh: 97.2*; Efflux pump mplx: 0.1

Results for COc1ccccc1CNC(=O)C1CCN(S(=O)(=O)c2c(C)noc2C)CC1 ?
Bfl-1 A1 inh: -0.6; VLA-4 inh: 4.8; AHR act: -0.5; ALR inh: -7.5; Efflux pump mplx: 0.0

How did CSc1ccc(NC(=O)Nc2cc(C)ccn2)cc1 do in these assays?
Mot1-301 SUMO: -19.2; Bfl-1 A1 inh: -3.2; VLA-4 inh: -7.2; AHR act: -7.1; ALR inh: -3.3; Efflux pump mplx: -0.1

Results for O=C(Nc1ccc(Cl)cc1)c1csc(-c2ccncc2)n1 ?
Mot1-301 SUMO: -17.9; Bfl-1 A1 inh: -0.9; VLA-4 inh: 12.2; AHR act: 54.4*; ALR inh: 0.1; Efflux pump mplx: 0.1

Results for Cc1ccccc1S(=O)(=O)Cc1ccc(C(=O)N2CCN(c3ncccn3)CC2)o1 ?
Mot1-301 SUMO: -3.2; Bfl-1 A1 inh: -0.2; VLA-4 inh: -4.1; AHR act: 1.6; ALR inh: 5.4; Efflux pump mplx: 0.3

Results for C/C(=N/NC(=O)CNC(=O)Cc1ccc(Cl)cc1)c1ccco1 ?
Mot1-301 SUMO: 20.6; Bfl-1 A1 inh: 0.5; VLA-4 inh: 17.9; AHR act: 0.4; ALR inh: -0.3; Efflux pump mplx: -0.1

Results for S=c1[nH]nc(-c2n[nH]c3c2CCC3)n1/N=C/C=C/c1ccco1 ?
Mot1-301 SUMO: 2.0; Bfl-1 A1 inh: -0.1; VLA-4 inh: -3.3; AHR act: 15.6; ALR inh: 97.5*; Efflux pump mplx: -0.1

How did CN1CCN(c2c(/C=N/O)c3ccccc3n2C)CC1 do in these assays?
Mot1-301 SUMO: -19.4; Bfl-1 A1 inh: 2.3; VLA-4 inh: 0.7; AHR act: 9.9; ALR inh: 92.5*; Efflux pump mplx: -0.2

How did C=CCNC(=O)CSc1nnc(C(CC)N(C)C)n1C1CCCCC1 (stereo not given) do in these assays?
Mot1-301 SUMO: -7.1; Bfl-1 A1 inh: 0.6; VLA-4 inh: -5.4; AHR act: 1.7; ALR inh: -2.4; Efflux pump mplx: 0.0

Results for Cc1cc(SCC(=O)c2ccc3c(c2)OCO3)nc2ccccc12 ?
Mot1-301 SUMO: -5.5; Bfl-1 A1 inh: -0.2; VLA-4 inh: -12.4; AHR act: 63.7*; ALR inh: -1.1; Efflux pump mplx: 0.1

Results for CCN(CCNC(=O)C1CCN(Cc2nc(-c3ccc(Cl)cc3)oc2C)CC1)c1ccccc1 ?
Mot1-301 SUMO: 43.0; Bfl-1 A1 inh: 1.6; VLA-4 inh: 8.4; AHR act: -0.9; ALR inh: 98.3*; Efflux pump mplx: -0.1

How did CC(=O)CSc1cc(-c2ccccc2)nc2ncnn12 do in these assays?
Mot1-301 SUMO: -9.6; Bfl-1 A1 inh: -0.5; VLA-4 inh: 4.6; AHR act: 6.9; ALR inh: 97.8*; Efflux pump mplx: 0.0

How did COc1ccccc1N/N=C(\C#N)C(=N)N1CCOCC1 do in these assays?
Mot1-301 SUMO: -7.6; Bfl-1 A1 inh: 0.5; VLA-4 inh: 0.0; AHR act: 7.1; ALR inh: 82.4*; Efflux pump mplx: 0.0

What do the screens show for `Cc1ccc(CSc2cc(C)[nH]c(=O)n2)cc1`?
Mot1-301 SUMO: 23.6; Bfl-1 A1 inh: 0.0; VLA-4 inh: 15.0; AHR act: 1.8; ALR inh: -7.3; Efflux pump mplx: -0.1

How did Clc1ccc(-c2nc(NCCN3CCOCC3)c3ccccc3n2)cc1 do in these assays?
Mot1-301 SUMO: -2.2; Bfl-1 A1 inh: 0.6; VLA-4 inh: 6.0; AHR act: 63.2*; ALR inh: 17.9; Efflux pump mplx: -0.1

What do the screens show for `Cc1nc2c(C(=O)NCCc3ccccc3Cl)c[nH]n2c(=O)c1Cl`?
Mot1-301 SUMO: 234.3; Bfl-1 A1 inh: 0.0; VLA-4 inh: 11.4; AHR act: -0.7; ALR inh: 98.7*; Efflux pump mplx: 0.1

What do the screens show for `Cc1ccc2cccc(OCc3ccc(Br)cc3)c2n1`?
Mot1-301 SUMO: -1.0; Bfl-1 A1 inh: 1.6; VLA-4 inh: 5.7; AHR act: 72.9*; ALR inh: -1.8; Efflux pump mplx: -0.1

Results for CCCN(C(=O)c1ccc(S(=O)(=O)N2CCCC2)cc1)C1CCS(=O)(=O)C1 (stereo not given) ?
Mot1-301 SUMO: 1.2; Bfl-1 A1 inh: 0.5; VLA-4 inh: 1.6; AHR act: -0.9; ALR inh: -3.8; Efflux pump mplx: -0.1

From PubChem BioAssay
